Reference: paper PMC8769072, “Proteome‐scale mapping of binding sites in the unstructured regions of the human proteome” (Molecular Systems Biology, 2022)

Target: ZMYND11 480-602, Q15326
Sequence (Q15326 480-602): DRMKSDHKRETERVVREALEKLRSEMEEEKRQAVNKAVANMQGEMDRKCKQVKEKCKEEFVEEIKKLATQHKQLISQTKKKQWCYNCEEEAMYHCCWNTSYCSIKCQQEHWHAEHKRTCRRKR

Binder	selected by phage display
GMPALESVTIGDDIWD [TDRD5, Q8NAT2]	confidence 2 (active)
QFHPTPPPLQHYTLED [CBFA2T2, O43439]	confidence 2 (active)
MVVSMPNLQDIAMPEL [DENND3, A2RUS2]	confidence 3 (active)
EVEASMPQLWAGDSEG [ZNF484, Q5JVG2]	confidence 2 (active)
AVFPDDMPTLSALPWE [KMT2A, Q03164]	confidence 3 (active)
NQEQPTTLSMPLLMVS [ENO4, A6NNW6]	confidence 2 (active)
MPVLESSSWPASKGLG [NSD1, Q96L73]	confidence 3 (active)
